Source: PubChem (National Center for Advancing Translational Sciences (NCATS))
D2 ag-1: activates the human D2 dopamine receptor. P14416. AID 624465. activation, % (test concentration not listed). hit rate 0.084% among 360,000. DiscoveRx PathHunter D2 beta-arrestin, luminescence, 90 min; 100% = 57 uM dopamine signal; in the data active means activation above about 40%; inconclusive means between about 15% and that limit
Target sequence (P14416 whole entry, looked up): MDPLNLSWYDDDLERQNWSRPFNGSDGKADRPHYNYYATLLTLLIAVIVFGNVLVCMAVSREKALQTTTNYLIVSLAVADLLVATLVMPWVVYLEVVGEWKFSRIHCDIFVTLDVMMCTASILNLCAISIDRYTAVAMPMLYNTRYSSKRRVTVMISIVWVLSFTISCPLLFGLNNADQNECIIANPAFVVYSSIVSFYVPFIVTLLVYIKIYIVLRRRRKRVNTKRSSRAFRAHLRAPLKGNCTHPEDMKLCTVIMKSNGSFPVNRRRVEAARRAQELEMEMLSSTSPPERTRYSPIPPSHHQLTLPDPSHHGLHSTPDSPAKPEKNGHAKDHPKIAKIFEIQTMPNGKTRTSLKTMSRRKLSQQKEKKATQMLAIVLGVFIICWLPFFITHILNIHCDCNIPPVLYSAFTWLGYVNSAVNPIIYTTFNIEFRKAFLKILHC
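DiscoveRx PathHunter D2 beta-arrestin cells (2,100/well) attached overnight, then compound-stimulated 90 min at 37 C in HBSS/10 mM HEPES/0.1% Tween-20 buffer; beta-galactosidase complementation read by luminescence after 1 h at ambient temperature. Dopamine 57 uM final (EC100) as control.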
D2 ag-2: agonists of human D2 dopamine receptor. P14416. HEK293 T-REx D2 cells, calcium flux agonist mode. activation, % at 2 µM. hit rate 0.53% among 340,000. AID 485358;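 active means activation over 3 SD above normal in the single-dose calcium agonist read, cut at about 30% in these data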; further: 0% is about no effect
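In this primary screen, compounds producing a positive calcium signal within 180 s of addition to tetracycline-induced, force-coupled HEK293 Trex D2 cells are flagged; cells are dye-loaded with a no-wash calcium kit beforehand.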
D2 PAM-1: positive allosteric modulators of human D2 dopamine receptor | HEK293 T-REx D2, calcium flux, EC20 dopamine potentiation | potentiation, % at 10 µM | hit rate 0.34% among 340,000;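 active means potentiation over 3 SD above the plate norm, cut at about 30% in these data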; further: 0% is about no effect
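Tetracycline-induced Hek293 Trex D2 cells, force-coupled to calcium, loaded with no-wash calcium dye. Compound added with 180 s kinetic read for agonism, then EC20 dopamine and a further 180 s read for potentiation.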
D2 PAM-2: positive allosteric modulators of human D2 dopamine receptor; P14416; DiscoveRx D2 beta-arrestin cells, luminescence, 90 min; 100% = 57 uM dopamine signal; potentiation, % (test concentration not listed); hit rate 0.23% among 360,000; AID 624464; in the data active means potentiation above about 50%; inconclusive means mostly about 30% to 49%
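D2 cells co-treated with compound plus 50 nM dopamine (EC20) for 90 min at 37 deg C to detect potentiation. Beta-arrestin recruitment was read as enzyme-fragment luminescence after 1 h at ambient temperature. Full response was set by 57 uM dopamine.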
D2 antagonist: antagonizes the human D2 dopamine receptor; P14416; HEK293 TREx D2 cells, calcium flux, dopamine EC80; inhibition, % at 10 µM; hit rate 2% among 340,000; AID 485344; in the data active means inhibition above about 30%; inactive means below that, where a call was filed; further: 0% is about no effect
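In this primary screen, negative modulation is detected by tracking calcium flux after an EC80 dopamine challenge in inducible HEK293 T-REx D2 cells preexposed to test compound for 180 s.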
* = called active by the depositor; ? = inconclusive; / = no result shown. Most compounds without a hit are left out; they make up all but 2.4% or so of the library.

SMILES	D2 ag-1	D2 ag-2	D2 PAM-1	D2 PAM-2	D2 antagonist
CC(C)(C)c1ccc(C(=O)NC(=S)NNC(=O)c2cccs2)cc1	-1.7	51.0*	-13.0	-11.5	56.4*
CCN(CC)c1ccc2cc(C=O)c(=O)oc2c1	-2.5	65.0*	-6.0	-13.4	-46.5
O=[N+]([O-])c1cc2c(cc1CN1CCN(c3ccccc3F)CC1)OCO2	-2.6	6.1	-10.6	-2.3	-0.2
CCOCCCNCc1ccc(OCCC(C)C)c(OC)c1	-6.0	-0.6	-8.6	-8.2	35.3*
Cc1ccc(O)c(C=Nc2cc(C)ccc2O)c1	6.7	/	/	58.4*	/
O=C(NC(=S)Nc1ccc2oc(=O)ccc2c1)c1cccc(Cl)c1	-3.7	0.4	-2.0	-7.0	30.4*
O=CNC1CCCc2c1[nH]c1ccc(Cl)cc21 (stereo unspecified)	5.3	2.3	5.1	77.2*	-13.4
Cc1cccc(CSc2nc(-c3cccc(C)c3)nc3c2Cc2c(CO)cnc(C)c2O3)c1	/	-0.7	-3.4	/	/
Cc1cccc(/C=N\NC(=O)c2ccc(Cl)cc2)c1O	-0.3	-1.4	-31.4	-14.5	30.2*
CCc1ccc(NC(=O)CC2C(=O)N(c3cccc(C)c3)C(=O)N2Cc2ccco2)cc1 (stereo unspecified)	/	/	-8.3	/	/
N#Cc1cccc(NC(=O)Nc2cccs2)c1	2.9	0.5	-1.1	-22.5	1.0
COc1cccc(C(=O)c2ncc(C(F)(F)F)cc2Cl)c1	0.7	-1.2	36.0*	-2.2	-6.2
Cn1c(CN2CCN(CC#N)CC2)c(C#N)c2ccccc21	-0.3	0.0	-3.1	-11.6	-12.8
c1ccc2c(c1)CCCN2Cc1nnnn1CC1CCCO1 (stereo unspecified)	-6.6	-0.2	32.3*	-9.5	-21.8
CCc1ccc(N2CCN(CCNC(=O)Nc3ccccc3)CC2)cc1	7.6	/	/	10.2	73.5*
COc1ccc(C(=O)NCC(c2cccnc2)N2CCc3ccccc3C2)cc1OC (stereo unspecified)	/	-0.1	-0.4	/	/
O=C1c2ccccc2C(O)N1Cc1cccs1 (stereo unspecified)	-2.7	-0.1	4.5	-1.4	46.8*
Cc1cccc(CNc2ccc(C(CC(N)=O)NC(=O)Cc3cccc4ccccc34)cc2[N+](=O)[O-])c1 (stereo unspecified)	-4.1	-0.5	1.8	-4.0	33.8*
CCc1nnc(NC(=O)c2ccc(COc3ccccc3)o2)s1	-1.6	-1.0	29.9	-3.3	-12.4
NC(=O)CC(NC(=O)c1ccccc1)c1ccc(NCC2CC2)c([N+](=O)[O-])c1 (stereo unspecified)	-6.1	0.2	-0.6	-9.2	6.8
Cc1ccc(CSCCNC(=O)CSCc2ccc([N+](=O)[O-])cc2)cc1	0.3	-3.0	-8.6	-14.5	31.7*
CCOc1ccc(CNCCN2CCCC2)cc1	-3.9	0.6	-18.7	-14.4	74.1*
COc1ccc(C(c2nnnn2C2CCCC2)N2CCc3ccccc3C2)cc1OC (stereo unspecified)	-4.3	0.4	9.3	-8.5	25.9
CCCCn1c(N)nc2ccccc21	0.1	-0.8	-4.8	-5.5	30.7*
Cc1ccc(NC(=O)C2CCN(S(=O)(=O)c3ccc4c(c3)NC(=O)C(C)S4)CC2)cc1Cl (stereo unspecified)	-0.2	1.6	-13.8	-0.8	72.5*
SMILES	D2 ag-1	D2 ag-2	D2 PAM-1	D2 PAM-2	D2 antagonist
NS(=O)(=O)c1ccc(CCNC(=O)c2nc(SCc3ccccc3F)ncc2Cl)cc1	/	-1.3	-2.0	/	/
O=C(COc1ccc(Br)cc1Cl)NC1CCN(Cc2ccccc2)CC1	-3.3	0.7	-20.5	-23.3	67.0*
COc1ccc(NC(=O)c2cccc(N3CCCS3(=O)=O)c2)cc1	/	0.1	-1.0	/	/
CC(C)=CCN1CCN(CCC2=C(C)CCCC2(C)C)CC1CCO (stereo unspecified)	-3.2	0.0	-17.0	-4.8	60.9*
O=C(CSCc1ccccc1Cl)NN=C1CCCCCC1	0.7	0.5	4.4	13.5	38.4*
COc1cc2c(cc1OC)C1=C(C#N)CN(C3CCCCC3)CN1CC2	3.7	-1.6	2.3	-6.5	40.2*
CCN(CC)CCCCN1c2ccccc2Sc2ccccc21	-4.6	-0.3	-20.1	-20.3	47.1*
O=C(NC1CCN(Cc2ccccc2)CC1)C1COc2ccccc2O1 (stereo unspecified)	3.1	-1.8	-24.9	-45.6	34.2*
COC(=O)c1[nH]c2ccccc2c1NC(=O)C(C)N1CCOCC1 (stereo unspecified)	-3.4	/	-0.5	-0.5	/
COc1cc(/C=C(\C#N)C(=O)Nc2ccccc2C(=O)O)cc(Cl)c1OC	-6.0	-0.6	40.2*	-11.5	-0.3
Cc1oc2c(c1C(=O)N1CCC(C)CC1)C(=O)c1ccccc1C2=O	2.4	0.2	-11.9	2.3	0.5
CN(C)CCCN1c2ccccc2Sc2ccc(C(F)(F)F)cc21	3.8	1.0	-28.5	-21.5	94.9*
CCCc1nnc(SCC(=O)N(CC)CC)n1CC1CCCO1 (stereo unspecified)	0.7	0.2	-0.5	0.4	-7.7
COc1ccc(-n2c(C)c(C(C)=O)c3cc(OC(C)=O)ccc32)cc1	1.3	-0.1	-3.3	7.4	-4.8
Cc1c(Cl)cccc1NC(=O)c1ccc(NC(=O)N2CCSc3ncccc32)cc1	/	0.3	3.6	/	/
CCCc1cc(C(=O)Nc2ccc(F)c(Cl)c2)no1	-4.4	0.5	-21.0	-16.1	35.1*
CC(C)Cn1c(N)c(C(=O)COC(=O)c2c(F)cccc2F)c(=O)n(C)c1=O	-6.3	3.8	-2.7	3.6	45.2*
OCCNCc1c(OCc2ccc(Cl)cc2)ccc2ccccc12	-6.7	-0.9	-4.3	-25.5	1.4
COc1ccccc1Nc1ncc2c(n1)CCN(CC(C)C)C2	/	1.3	-1.9	/	/
N#CC1(NC(=O)COC(=O)C2=COCCO2)CCCCC1	-4.6	-0.5	2.6	-3.5	50.0*
CCOC(=O)N1CC=C2C(C#N)=C(N)C(C#N)(C#N)[C@H](c3cccs3)C2C1 (stereo partly specified)	-4.4	0.2	72.1*	-4.7	-17.8
COc1ccc(NC(=O)c2cn(-c3ccccc3)nc2-c2cc3ccccc3o2)cc1	-2.9	-0.4	-10.4	-0.7	-2.2
COc1ccc(C)cc1NC(=O)NC1CCCCCCC1	-2.1	0.1	-17.1	-31.7	32.0*
COc1cc(C)nc(N2CCCC(C(=O)Nc3cc(Cl)ccc3OC)C2)n1 (stereo unspecified)	0.7	1.3	80.6*	-1.2	6.9
O=C(N/N=C/c1cn(-c2ccccc2)nc1-c1cc2ccccc2o1)c1ccccc1Br	-2.8	0.1	-6.3	-7.8	-5.4
CCN(CC)C(=O)Cn1c(=O)n(-c2ccc(Cl)c(Cl)c2)c(=O)c2c(C)c(C(=O)N(CC)CC)sc21	/	0.2	-5.6	/	/
CCOC(=O)CNC(=O)c1cn(CC(C)C)c(=O)c2cc(OC)c(OC)cc12	0.0	0.4	-2.7	-9.5	31.2*
